Reference: PubChem BioAssay (Tox21)
“And” between values parts separate entries of the source, which are not always exact repeats. Equal entries are not always repeated. Inconclusive results are not listed. Unmarked numbers belong to inactive results. The source made the active and inactive calls. Calls follow the shape of the dose curve; as a rule, active = well fitted activation curve with a large enough effect in the repeat runs; inconclusive = weak or mixed curves; inactive = no such curve, though single readings can be large or run the other way.

The molecules below were run against Nuclear receptor subfamily 1 group I member 3 (Homo sapiens) (UniProt Q14994) (assay: qHTS assay to identify small molecule agonists of the constitutive androstane receptor (CAR) signaling pathway (AID 1224839; also: nearly all actives have a fitted effect of over 15% in size;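 as to activation: HepG2 cells stably carrying human CAR and a CYP2B6 luciferase reporter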)). Details: HepG2 hCAR CYP2B6-luciferase, agonist mode, 24 h; series mostly up to 92.4 µM; activation: at the top concentration.
Description: National Center for Advancing Translational Sciences [NCATS] NIH Chemical Genomics Center [NCGC] U.S. Environmental Protection Agency [EPA] National Institutes of Environmental Health Sciences [NIEHS] National Toxicology Program [NTP] Assay overview: The constitutive androstane receptor (CAR) is a nuclear receptor which regulates multiple drug metabolizing enzymes (DMEs) and transporters. Activating CAR will generally increase the transcription and subsequent translation of CYP2B6 and CYP3A4. These two DMEs represent about 50% of the drug metabolizing potential in the body. […] Recently, there have also been studies performed indicating CARs role in energy metabolism and cancer therapy. Therefore, inducing CARs activity could have a potential effect on diabetes and cancer. Identifying environmental toxins and compounds which modulate CAR, through the use of the Tox21 10K compound collection, will be an important step in determining the toxicity and potential therapeutic effects these factors will have on the human body.
Assay Protocol Summary: A double-stable (hCAR and CYP2B6-2.2kb) transfected cell line, derived from human hepatoma (HepG2) cells, was utilized for the duration of the quantitative high-throughput screens. The HepG2-CYP2B6-hCAR cells suspended in DMEM culture medium supplemented with 10% FBS, 5 ug/mL blasticidin, 0.5 mg/mL geneticin, 100 U/mL penicillin and 100 ug/mL streptomycin were dispensed at 2500 cells/4 uL/well in 1536-well white solid bottom plates using a Multidrop Combi. After the assay plates were incubated at 37 C/5% CO2 for 4 hrs, 23 nL of compounds at 15 concentrations (from 5-48 columns) or positive control (from 1 to 4 columns) were transferred to the assay plates using a Pintool station. One uL of PK11195, was added using a Flying Reagent Dispenser to generate a final concentration of 0.75 uM PK11195 inside each well. After a 24 hr incubation period at 37 C/5% CO2, four uL of ONE-Glo reagent was added into the assay plates using a Flying Reagent Dispenser. After a 30 min incubation period at room temperature, the luminescence intensity in the assay plates was measured using a ViewLux plate reader.
% is scaled to controls: 0 for no effect and ±100 for the full control effect; potency is read from the fitted curve at half-maximal effect.

Sequence of Nuclear receptor subfamily 1 group I member 3 (Homo sapiens) (Q14994 whole entry, looked up): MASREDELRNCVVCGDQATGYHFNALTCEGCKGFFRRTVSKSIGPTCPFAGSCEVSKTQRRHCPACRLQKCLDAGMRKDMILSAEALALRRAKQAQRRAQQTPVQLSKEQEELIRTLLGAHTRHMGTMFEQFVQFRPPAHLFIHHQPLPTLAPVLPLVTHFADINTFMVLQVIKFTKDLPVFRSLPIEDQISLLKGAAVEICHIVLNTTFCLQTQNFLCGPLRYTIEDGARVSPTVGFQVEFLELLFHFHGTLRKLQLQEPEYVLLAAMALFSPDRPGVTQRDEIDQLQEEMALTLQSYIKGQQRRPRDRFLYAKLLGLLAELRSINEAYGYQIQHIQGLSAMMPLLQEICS

Question: `O=C(N[C@H]1CN2CCC1CC2)c1ccc2c(c1)OCCO2` was tested. Which “activation” value did it give?
Answer: -1.84%

Question: How did the “activation” value turn out when `CCOC(=O)NC(O)C(Cl)(Cl)Cl` (stereo not given) was run?
Answer: 3.12% [at 42.5 µM]

Question: For `NCCc1cc(O)c(O)cc1O`, which “activation” value is on record?
Answer: 0.673% [at 42.5 µM]

Question: How did the “activation” value turn out when `FC(Cl)(Cl)C(F)(Cl)Cl` was run?
Answer: -0.232%

Question: With `Nc1ccccc1C(=O)OCC(O)CO` (stereo not given) as the molecule, how does the “activation” value read?
Answer: 1.04% [at 42.5 µM]

Question: `CCSCc1ccccc1OC(=O)NC` was tested. Which Potency did it give?
Answer: 27.3 µM (active)

Question: With `Nc1ccccc1C(=O)OCCc1ccccc1` as the molecule, how does the Potency read?
Answer: 54.7 µM (active) and 27.3 µM (active)

Question: How did the “activation” value turn out when `C=C(C)C(=O)OCCCCOC(=O)C(=C)C` was run?
Answer: -3.44%

Question: Which “activation” value does the source give for `O=C(O)c1cc(I)cc(I)c1I` here?
Answer: 5.24%

Question: Which “activation” value does the source give for `CC(C)(C)c1ccc(CCOc2ncnc3ccccc23)cc1` here?
Answer: -2.76%

Question: Which “activation” value does the source give for `COc1ccc2c(c1OC)C(=O)O[C@H]2[C@@H]1c2cc3c(cc2CCN1C)OCO3` here?
Answer: 0.63% [at 42.5 µM]

Question: With `O=C=NC1CCCCC1` as the molecule, how does the “activation” value read?
Answer: 12.1%

Question: For `O=S(=O)(c1ccccc1)c1ccccc1`, which “activation” value is on record?
Answer: 7.75%

Question: `c1ccc2c(c1)-c1cccc3cccc-2c13` was tested. Which Potency did it give?
Answer: 34.7 µM (active) and 30.6 µM (active)

Question: With `O=C(Cl)OCCOCCOC(=O)Cl` as the molecule, how does the “activation” value read?
Answer: 3.97%

Question: With `OCCSSCCO` as the molecule, how does the “activation” value read?
Answer: 1.52%

Question: Which “activation” value does the source give for `CCCCCCCCCCCCCCCl` here?
Answer: -1.4%

Question: `CCc1cnc(C2=NC(C)(C(C)C)C(=O)N2)c(C(=O)O)c1` (stereo not given) was tested. Which Potency did it give?
Answer: inactive

Question: With `CC(C)c1ccc(NC(=O)N(C)C)cc1` as the molecule, how does the Potency read?
Answer: 48.5 µM (active)

Question: `CCCSP(=S)(OCC)Oc1ccc(SC)cc1` (stereo not given) was tested. Which Potency did it give?
Answer: 21.7 µM (active)

Question: With `C[C@H]1O[C@H](OC2[C@@H](O)[C@@H](O)C(O)[C@H](O)[C@H]2O)[C@@H](N)C[C@@H]1N=C(N)C(=O)O` (stereo not given in full) as the molecule, how does the “activation” value read?
Answer: -1.51%

Question: Which Potency does the source give for `O=C(Cc1ccccc1)c1ccccc1` here?
Answer: 54.5 µM (active)

Question: For `C=CC(=O)NC(C)(C)CC(C)=O`, which “activation” value is on record?
Answer: 5.83%

Question: With `CCCCCBr` as the molecule, how does the “activation” value read?
Answer: 0.886%

Question: For `COCc1cnc(C2=NC(C)(C(C)C)C(=O)N2)c(C(=O)O)c1` (stereo not given), which “activation” value is on record?
Answer: -1.06%

Question: `Nc1cccc2ccccc12` was tested. Which Potency did it give?
Answer: 30.8 µM (active) and 61.1 µM (active)

Question: `CCCCOC(=O)CCC(=O)OCCCC` was tested. Which “activation” value did it give?
Answer: 2.59%

Question: With `CCC(C)Cl` (stereo not given) as the molecule, how does the “activation” value read?
Answer: -1.32%

Question: How did the “activation” value turn out when `CNC(=O)Oc1cccc(N=CN(C)C)c1` was run?
Answer: -0.714%

Question: Which “activation” value does the source give for `CCC1(CC)C(=O)NC(=O)NC1=O` here?
Answer: -3.43% [at 42.5 µM]

Question: Which “activation” value does the source give for `O=[N+]([O-])c1cc(Cl)c(Cl)cc1Cl` here?
Answer: 9.26%

Question: For `CC(Oc1cc(Cl)c(Cl)cc1Cl)C(=O)O` (stereo not given), which “activation” value is on record?
Answer: 2.51%

Question: With `O=C(O)C(F)(F)C(F)(F)C(F)(F)C(F)(F)C(F)(F)F` as the molecule, how does the “activation” value read?
Answer: -2.52%

Question: For `CCc1ccccc1N`, which “activation” value is on record?
Answer: 0.398%

Question: `COc1ccc(C(O)(c2cncnc2)C2CC2)cc1` (stereo not given) was tested. Which “activation” value did it give?
Answer: -0.502%

Question: `C=CCc1ccc(OC(=O)Cc2ccccc2)c(OC)c1` was tested. Which “activation” value did it give?
Answer: 6.87%

Question: Which “activation” value does the source give for `SCc1ccccc1` here?
Answer: 7.3%

Question: How did the activation turn out when `Nc1c(Br)cc(Br)c2c1C(=O)c1ccccc1C2=O` was run?
Answer: 7.31% [at 19 µM]

Question: Which “activation” value does the source give for `CC(C)C1(C)N=C(c2ncccc2C(=O)O)NC1=O` (stereo not given) here?
Answer: 2.1%

Question: How did the “activation” value turn out when `CCCC1CCCCN1` (stereo not given) was run?
Answer: 0.0249% [at 42.5 µM]
